# Source: PubChem BioAssay
# ALDH1A1 block: qHTS Assay for Inhibitors of Aldehyde Dehydrogenase 1 (ALDH1A1) | Purified ALDH1A1, NADH fluorescence, propionaldehyde substrate | 7.3% of 220,000 active | Aldehyde dehydrogenase 1A1 (Homo sapiens), P00352 | Potency, µM (series often up to 75.3 µM), without a hit: at the highest dose activity, negative = inhibition, hits mostly inhibitors | AID 1030, 2008; active = well fitted inhibition curve with a large enough effect, not every such curve was filed as active; inconclusive = small, poorly fitted or top-dose-only effect, or another doubt; inactive = no such curve, though single readings can be large or run the other way;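 note: potency is the fitted concentration of half-maximal effect; plate controls were no enzyme wells and a reference inhibitor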
# Target sequence (P00352 whole entry, looked up): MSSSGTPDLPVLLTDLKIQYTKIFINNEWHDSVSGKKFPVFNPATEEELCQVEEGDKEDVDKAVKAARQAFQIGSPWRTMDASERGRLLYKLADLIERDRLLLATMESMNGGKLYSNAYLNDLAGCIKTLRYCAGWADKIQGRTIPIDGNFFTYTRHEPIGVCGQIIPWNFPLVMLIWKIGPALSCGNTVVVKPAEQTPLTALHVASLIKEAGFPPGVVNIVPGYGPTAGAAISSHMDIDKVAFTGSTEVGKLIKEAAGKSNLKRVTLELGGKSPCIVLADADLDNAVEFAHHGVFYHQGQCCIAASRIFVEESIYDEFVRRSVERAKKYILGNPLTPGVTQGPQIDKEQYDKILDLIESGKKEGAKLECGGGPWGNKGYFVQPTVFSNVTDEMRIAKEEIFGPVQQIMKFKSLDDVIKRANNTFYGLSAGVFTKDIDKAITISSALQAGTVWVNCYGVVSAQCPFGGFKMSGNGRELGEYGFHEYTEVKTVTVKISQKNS
# NPSR antag: qHTS Assay for Antagonists of the Neuropeptide S Receptor: cAMP Signal Transduction. Potency, µM (top dose mostly 38.3 µM), inactives show at the highest dose activity change, negative = inhibition, most hits filed as inhibitors. Q6W5P4. CHO-NPSR cells, cAMP TR-FRET, antagonist mode. 1% of 220,000 active. AID 1461, 2008; note: potency is the fitted concentration of half-maximal effect; nearly all actives have a fitted effect of over 50% in size
# IMPase cell inh: qHTS Assay for Identifying the Cell-Membrane Permeable IMPase Inhibitors | Inositol monophosphatase 1 (Rattus norvegicus), P97697 | CHO-M1 cells, IP1 accumulation, HTRF TR-FRET ratio | inhibition (IP1 accumulation), % at 46.1 µM | 120,000 tested, under 10 active; active = well fitted curve in the direction sought with a large enough effect in the signal ratio, not every such curve was filed as active; inconclusive = small, poorly fitted or top-dose-only effect, or a change in a side signal; inactive = no such curve, though single readings can be large or run the other way; the % refers to the signal ratio;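 note: cells stimulated with carbachol in lithium chloride buffer; plate controls were DMSO basal wells for no effect and reference inhibitor wells for full effect; higher means more IMPase inhibition seen as more IP1 and lower FRET ratio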
#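 Elevated IP1 in lysates lowers TR-FRET signal (665/620 ratio and 620 channel reported). Cells were CHO-M1, given carbachol (50 uM as added) plus 50mM LiCl, pH 7.4, 30 min, 37C; compounds titrated up to 46 uM; AC50 by Hill equation.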
# HPGD inh: qHTS Assay for Inhibitors of HPGD (15-Hydroxyprostaglandin Dehydrogenase); 4.3% of 150,000 active; purified HPGD, NADH fluorescence kinetic, PGE2 substrate; Potency, µM, without a hit: at the highest dose activity change, negative = inhibition, hits mostly inhibitors; active = well fitted inhibition curve with a large enough effect, not every such curve was filed as active; inconclusive = small, poorly fitted or top-dose-only effect, or another doubt; inactive = no such curve, though single readings can be large or run the other way; note: potency is the fitted concentration of half-maximal effect
#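 NADH formation kinetics: reaction with 30 uM PGE2 and 1 mM NAD+ (final), 20 nM enzyme, Tris-HCl pH 8 with Tween 20, after 15 min compound preincubation at room temperature. Fluorescence change, last versus first of five reads.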
# ALOX12 inhib: qHTS Assay for Inhibitors of 12-hLO (12-human lipoxygenase). Potency, µM (top dose mostly 57.1 µM), inactives show at the highest dose activity change, negative = inhibition, usual class: inhibitors. purified 12-hLO, xylenol orange hydroperoxide absorbance. 0.12% of 150,000 active. AID 1452, 2008. Polyunsaturated fatty acid lipoxygenase ALOX12 (Homo sapiens), P18054; note: potency is the fitted concentration of half-maximal effect; nearly all actives have a fitted effect of over 55% in size
#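 Hydroperoxide formation by human 12-lipoxygenase from 40 uM arachidonic acid was followed colorimetrically via ferric-xylenol orange complex, using the 573/405 nm absorbance ratio. Enzyme concentration was 150 nM, with 30 min reaction at room temperature.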
# IMPase Li inh: qHTS Assay for Identifying the Cell-Membrane Permeable IMPase Inhibitors: Potentiation with Lithium; CHO-M1 cells, IP1 TR-FRET (IP-One), carbachol + lithium; Potency, µM (top dose mostly 59.4 µM), for the others: top-dose activity, negative = IMPase inhibition, usual class: inhibitors; 0.35% of 210,000 active; AID 1457, 2008;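 note: IP1 builds up when IMPase is blocked and the TR-FRET signal falls; potency is the fitted concentration of half-maximal effect; plate controls were basal vehicle for no effect and high inhibitor control for full effect; nearly all actives have a fitted effect of over 50% in size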
#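 CHO cells stably expressing M1 receptor (2000/well, cultured 16–30 h) treated 30 min at 37C with compound plus low lithium. Cytosolic IP1 by TR-FRET (665/620 ratio and 620 channel) after 10 min lysis; AC50 by Hill fit.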
# Numbers without * were called inactive; u = inconclusive; x = no result shown; ! = a repeat was not active; [ ] = another dose, or the depositor's remark. Rows were chosen to be rich in hits. Some 8.9% of all compounds tested hit in one or more screens of this group. Unless noted, calls come from the whole dose curve; as a rule, active = well fitted curve in the direction sought with a large enough effect; inconclusive = small, poorly fitted or top-dose-only effect, or another doubt; inactive = no such curve, though single readings can be large; an effect the other way counts as inactive or inconclusive. Unless noted, % is set by controls: 0 for no effect and ±100 for the full control effect.
SMILES,ALDH1A1 block,NPSR antag,IMPase cell inh,HPGD inh,ALOX12 inhib,IMPase Li inh
NC(=O)c1ccc(C(=O)Nc2ccc([As](=O)(O)O)cc2)cc1,9.1%[13.5 µM],-15.2%,x,-4.2%,5.4%[11.4 µM],-0.8%
Cc1ccc2c(c1)CC1(CN2C)C(=O)NC(=O)N(c2cc(C)ccc2C)C1=O (stereo unspecified),1.78µM*,3.4%[46.1 µM],u,-16.2%,-14.9%,-11.0%[38.3 µM]
CN1CCC(O)(c2ccccc2)C(C(=O)c2ccccc2)C1 (stereo unspecified),0.141µM*,-0.6%[46.1 µM],10.7,-3.8%,-3.6%,8.4%[38.3 µM]
COc1ccc(-n2c(SC)nc3ccccc3c2=O)cc1,9.7%,-14.1%[46.1 µM],1.1,1.0%,-6.4%,-5.9%[38.3 µM]
S=c1[nH]c2cc(Br)cnc2[nH]1,3.16µM*,-4.3%,x,x,x,x
CCN(CC)c1ccc(/C=C2\C(=O)NC(=O)N(CC3CCCO3)C2=O)cc1 (stereo unspecified),0.251µM*,-2.3%,x,25.1µM*,0.7%,-1.4%
CC(C)c1ccc(N=Nc2c(O)[nH]c(=O)[nH]c2=O)cc1,x,2.1%,x,x,x,x
NC(=O)c1cc(N2CC2)c([N+](=O)[O-])cc1[N+](=O)[O-],-1.6%,-5.7%[46.1 µM],-1.5,-18.4%,-1.7%,3.8%
O=c1[nH]c(=S)[nH]c(O)c1N=Nc1ccc(SC(F)F)cc1,20µM*,14.5%,x,x,x,x
CCOC(=O)C1=C(NC(=S)NC(=O)c2ccccc2)c2ccccc2CC12CCCC2,22.4µM*,u,x,-11.7%,u,-3.5%
COCCCn1c(N)c(C(=O)NCCC(C)C)c2nc3ccccc3nc21,u,10µM*,-6.5,u,-9.3%,-1.0%[38.3 µM]
COc1cc(NC(=S)N2CCOCC2)c(OC)cc1Cl,u,-6.3%,x,x,x,x
CC(C)n1c(=O)c(C=Nc2ccc(Cl)cc2)c(O)n(Cc2ccco2)c1=O,u,-31.9%,x,u,-1.3%,6.1%
Cc1cc(/C=C2/C(=O)NC(=O)N(Cc3ccco3)C2=O)c(C)n1-c1ccccc1,8.91µM*,-11.4%,x,u,-17.0%,4.0%
CC(=O)NC(Cc1ccc(N(CCCl)CCCl)cc1)C(=O)NC(CC(C)C)C(=O)O (stereo unspecified),2.24µM*,-29.3%,x,x,x,-2.0%
O=c1[nH]c(SCc2ccccc2Cl)nc2c1CCCC2,-12.8%,29.0%[46.1 µM],3.1,2µM*,-0.9%,27.5%[38.3 µM]
COc1cccc(-n2c(CN3CCN(C)CC3)nc3ccc([N+](=O)[O-])cc3c2=O)c1,8.0%,14.8%,x,28.2µM*,0.3%,1.3%
Cc1ccc(S(=O)(=O)N[C@@H](CCCCN)C(=O)CCl)cc1,8.91µM*,12.3%[46.1 µM],9.2,u,-2.1%,12.4%
CCn1nc(/C=C/c2ccccc2)nc2c(=O)n(C)c(=O)nc1-2,1.7%,11.1%,x,x,x,7.8%
COc1cc2c(cc1OC)-c1c(O)c(OC)cc3c1[C@H](C2)N(C)CC3,u,x,u,u,-20.0%,46.3%
O=C1NC(=O)C2(Cc3ccccc3N3CCCC32)C(=O)N1Cc1ccccc1 (stereo unspecified),u,-6.0%[46.1 µM],-4.7,-9.2%,-16.6%,-14.7%[38.3 µM]
Cc1ccc(S(=O)(=O)NCC(=O)OCC(=O)N2N=C(c3ccc(Cl)cc3)CC2c2ccco2)cc1C (stereo unspecified),u,-18.8%,x,u,-3.0%,0.0%
CCOC(=O)CC(SP(=S)(OC)OC)C(=O)OCC (stereo unspecified),u,x,x,-10.2%,-17.9%,17.5%
O=C(CCn1c(=O)oc2ccccc21)N1CCN(C(c2ccccc2)c2ccccc2)CC1,17.8µM*,u,12.8,-18.7%,-5.6%,13.0%[38.3 µM]
Oc1ccccc1O,14.1µM*,2.7%[46.1 µM],4.5,17.8µM*,-19.7%,-4.6%
C=CCn1c(=O)c(C=Nc2c(OC)cccc2[N+](=O)[O-])c(O)n(CCCC)c1=O,12.6µM*,-24.8%,x,-13.7%,-4.7%,17.2%
